According to PubChem BioAssay (NCATS):
Results filed as inconclusive are left out. Active and inactive are the calls of the source. Calls come from the whole dose curve; as a rule, active = well fitted curve in the direction sought with a large enough effect; inconclusive = small, poorly fitted or top-dose-only effect, or another doubt; inactive = no such curve, though single readings can be large; an effect the other way counts as inactive or inconclusive.

Legend:
[1] = Quantitative highthroughput screen to assess conditional lethalithy of NOMO1 cells grown in RPMI1640 with untreated serum (RPMI+s) (AID 1963876); conditions: NOMO1 AML cells in RPMI+serum, CellTiter-Glo viability, 48 h; series mostly up to 45.8 µM; note: nearly all actives have a fitted effect of over 35% in size; note: potency is the fitted concentration of half-maximal effect;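 for viability: 100% = DMSO wells and 0% = empty wells without cells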
Procedure, shortened: (§1)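 Each medium arm—HPLM with 10% dialyzed FBS, or RPMI1640 with 5 mM glucose and 10% untreated or dialyzed FBS—was screened against an 11-point, 3-fold compound titration for 48 h at 37 °C, with CellTiter-Glo luminescence as endpoint.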

[2] = Quantitative highthroughput screen to assess conditional lethalithy of NOMO1 cells grown in RPMI1640 with dialyzed fetal bovine serum (RPMI+ds) (AID 1963877); conditions: NOMO1 in RPMI+dialyzed FBS viability, ATP luminescence, 48 h; series mostly up to 45.8 µM; note: nearly all actives have a fitted effect of over 30% in size; note: potency is the fitted concentration of half-maximal effect;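 for viability: 100% = DMSO control wells and 0% = empty wells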
Procedure, shortened: as §1

[3] = Quantitative highthroughput screen to assess conditional lethalithy of NOMO1 cells grown in Human Plasma-Like Medium with dialyzed fetal bovine serum (HPLM+ds) (AID 1963878); conditions: NOMO1 AML cells in HPLM+ds, CellTiter-Glo viability, 48 h; series mostly up to 45.8 µM; note: nearly all actives have a fitted effect of over 35% in size; note: potency is the fitted concentration of half-maximal effect;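 for viability: 100% = DMSO wells and 0% = empty wells on each plate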
Procedure, shortened: as §1

[4] = Quantitative highthroughput screen to assess conditional lethalithy of SEM cells grown in RPMI1640 with unreated serum (RPMI+s) (AID 1963883); conditions: SEM B-ALL cells, CellTiter-Glo viability, 48 h; series mostly up to 45.8 µM; note: nearly all actives have a fitted effect of over 35% in size; note: potency is the fitted concentration of half-maximal effect;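 for viability: 100% = DMSO wells and 0% = empty wells without cells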
Procedure, shortened: as §1

[5] = Cellular viability qHTS for adrenocortical cancer (ACC) cell line SW-13 (AID 1963989); conditions: SW-13 ACC cells viability, CellTiter-Glo, 48 h; activity (max response): hits give low values;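 note: cells grown in serum-free medium with ITS supplement; % is set by controls: 0 for no effect and ±100 for the full control effect; nearly all actives have a fitted effect of over 65% in size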
Procedure, shortened: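 Viability was read as CellTiter-Glo luminescence after 48 h compound treatment (up to 46 uM final) of SW-13 cells grown serum-free; titration curves were fit with a four-parameter logistic model to give IC50 and efficacy.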

[6] = Cellular viability qHTS for adrenocortical cancer (ACC) cell line NCI-H295R (AID 1963990); conditions: CellTiter-Glo ATP luminescence, 48 h; series mostly up to 46.1 µM; note: nearly all actives have a fitted effect of over 60% in size; note: potency is the fitted concentration of half-maximal effect
Procedure, shortened: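 CellTiter-Glo ATP luminescence, read 48 h after compound addition, measured viability of NCI-H295R adrenocortical cells grown serum-free with ITS. Final concentrations spanned up to 46 uM. Data normalized to DMSO and doxorubicin, fitted for IC50 and maximal response.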

[7] = Quantitative highthroughput screen to assess conditional lethalithy of P12 Ichikawa cells grown in Human Plasma-Like Medium with dialyzed fetal bovine serum (HPLM+ds) (AID 1963879); conditions: ATP luminescence, 48 h; Potency: viability; series mostly up to 45.8 µM; note: nearly all actives have a fitted effect of over 35% in size; note: potency is the fitted concentration of half-maximal effect
Procedure, shortened: as §1

[8] = Quantitative highthroughput screen to assess conditional lethalithy of P12 Ichikawa cells grown in RPMI1640 with dialyzed fetal bovine serum (RPMI+ds) (AID 1963880); conditions: ATP luminescence, 48 h; Potency: P12-Ichikawa viability; series mostly up to 45.8 µM; note: nearly all actives have a fitted effect of over 35% in size; note: potency is the fitted concentration of half-maximal effect;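 for viability: 100% = DMSO wells and 0% = empty wells on each plate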
Procedure, shortened: as §1

[9] = Quantitative highthroughput screen to assess conditional lethalithy of P12 Ichikawa cells grown in RPMI1640 with untreated serum (RPMI+s) (AID 1963881); conditions: ATP luminescence, 48 h; Potency: viability; series mostly up to 45.8 µM; note: nearly all actives have a fitted effect of over 35% in size; note: potency is the fitted concentration of half-maximal effect;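 for viability: 100% = DMSO wells and 0% = empty wells without cells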
Procedure, shortened: as §1

[10] = Quantitative highthroughput screen to assess conditional lethalithy of SEM cells grown in Human Plasma-Like Medium with dialyzed fetal bovine serum (HPLM+ds) (AID 1963882); conditions: SEM B-ALL cells in HPLM+ds, CellTiter-Glo viability, 48 h; series mostly up to 45.8 µM; note: nearly all actives have a fitted effect of over 35% in size; note: potency is the fitted concentration of half-maximal effect
Procedure, shortened: as §1

[11] = Quantitative highthroughput screen to assess conditional lethalithy of SEM cells grown in RPMI1640 with dialyzed fetal bovine serum (RPMI+ds) (AID 1963884); conditions: SEM B-ALL cells, RPMI+dialyzed FBS, CellTiter-Glo viability, 48 h; series mostly up to 45.8 µM; note: nearly all actives have a fitted effect of over 35% in size; note: potency is the fitted concentration of half-maximal effect;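 for viability: 100% = DMSO control wells and 0% = empty wells without cells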
Procedure, shortened: as §1

Clc1ccc2c(N3CCN(CCCN4CCN(c5ccnc6cc(Cl)ccc56)CC4)CC3)ccnc2c1
inactive: Potency [1] | Potency [2] | Potency [3] | activity (max response) [5] -23.4% | Potency [6]
active: Potency [4] 7.24 µM

CN[C@H]1[C@@H](O)[C@@H]2O[C@@H]3O[C@H](C)CC(=O)[C@]3(O)O[C@@H]2[C@@H](NC)[C@H]1O
inactive: Potency [1] | Potency [2] | Potency [7] | Potency [8] | Potency [9] | Potency [10] | Potency [4] | Potency [11]

CC(C)(C)NC(=O)[C@H]1CN(Cc2cccnc2)CCN1C[C@@H](O)C[C@@H](Cc1ccccc1)C(=O)N[C@H]1c2ccccc2C[C@H]1O
inactive: Potency [1] | Potency [2] | Potency [3] | Potency [10]

Cc1cnc(-c2cc(N3CCN(C(=O)CCS(C)(=O)=O)CC3)ncc2Cl)c(C)c1
inactive: Potency [1] | Potency [2] | Potency [7] | Potency [8] | Potency [9] | Potency [10] | Potency [4] | Potency [11] | activity (max response) [5] -0.258% | Potency [6]

CC(=O)O[C@H]1C[C@@H]2CC[C@H]3[C@H]4C[C@H]([N+]5(C)CCCCC5)[C@@H](OC(C)=O)[C@@]4(C)CC[C@@H]3[C@@]2(C)C[C@H]1[N+]1(C)CCCCC1
inactive: Potency [1] | Potency [2] | Potency [7] | Potency [8] | Potency [9] | Potency [10] | Potency [4] | Potency [11] | activity (max response) [5] 7.56% | Potency [6]

COc1cc(NC(=O)c2ccc(-c3ccc(Cl)cc3)o2)cc(OC)c1
inactive: Potency [7] | Potency [8] | Potency [9] | Potency [10] | Potency [4] | Potency [11]
active: Potency [1] 1.87 µM | Potency [2] 2.35 µM

O=C(C=Cc1c(C(=O)O)[nH]c2cc(Cl)cc(Cl)c12)Nc1ccccc1
inactive: Potency [1] | Potency [2] | Potency [7] | Potency [8] | Potency [9]

CC1(C)[C@H]2CC[C@]3(C)[C@@H](C(=O)C=C4[C@@H]5C[C@@](C)(C(=O)O)CC[C@]5(C)CC[C@]43C)[C@@]2(C)CC[C@@H]1O
inactive: Potency [1] | Potency [2] | Potency [7] | Potency [8] | Potency [9] | Potency [10] | Potency [4] | Potency [11]

COC(=O)C[C@](O)(CCCC(C)(C)O)C(=O)O[C@@H]1C(OC)=C[C@]23CCCN2CCc2cc4c(cc2[C@H]13)OCO4
inactive: Potency [1] | Potency [2] | Potency [7] | Potency [8] | Potency [9] | Potency [10] | Potency [4] | Potency [11] | Potency [6]

C1=CCOCc2cc(ccc2OCCN2CCCC2)Nc2nccc(n2)-c2cccc(c2)OCC1
active: Potency [1] 7.43 µM | Potency [2] 6.62 µM | Potency [7] 10.5 µM | Potency [8] 13.2 µM | Potency [9] 13.2 µM | Potency [10] 3.32 µM | Potency [4] 4.18 µM

NC(=O)c1nnn(Cc2cc(Cl)c(C(=O)c3ccc(Cl)cc3)c(Cl)c2)c1N
inactive: Potency [1] | Potency [2] | Potency [3] | Potency [10]

COc1cc2ncn(-c3cc(OCc4ccccc4S(C)(=O)=O)c(C#N)s3)c2cc1OC
inactive: Potency [1] | Potency [2] | Potency [7] | Potency [8] | Potency [9] | Potency [10] | Potency [4] | Potency [11] | activity (max response) [5] -11.8%

Nc1ccn([C@@H]2O[C@H](CO)[C@H](O)C2(F)F)c(=O)n1
active: Potency [1] 0.0833 µM | Potency [2] 0.0833 µM | Potency [7] 0.0833 µM | Potency [8] 0.0526 µM | Potency [9] 0.0743 µM | Potency [10] 0.0118 µM | Potency [4] 0.0166 µM | Potency [11] 0.0059 µM

CNC(=O)c1cc(COc2nnc(Nc3ccc(Cl)cc3)c3ccoc23)ccn1
inactive: Potency [1] | Potency [2] | Potency [7] | Potency [8] | Potency [9] | activity (max response) [5] -21.4%
active: Potency [10] 16.6 µM | Potency [6] 12.6 µM

O=c1c(-c2ccc(O)cc2)coc2cc(O[C@@H]3O[C@H](CO)[C@H](O)[C@H](O)[C@H]3O)ccc12
active: Potency [10] 14.8 µM
inactive: Potency [1] | Potency [2] | Potency [7] | Potency [8] | Potency [9]

COc1ccc2cc1Oc1ccc(cc1)C[C@H]1c3cc(c(OC)cc3CCN1C)Oc1c(OC)c(OC)cc3c1[C@H](C2)N(C)CC3
inactive: Potency [1] | Potency [2] | Potency [3] | Potency [10]

Nc1ncn([C@@H]2O[C@H](CO)[C@@H](O)[C@@H]2O)c(=O)n1
active: Potency [1] 16.6 µM | Potency [2] 7.43 µM | Potency [3] 16.6 µM | Potency [10] 9.35 µM | Potency [4] 10.5 µM | Potency [11] 4.69 µM

CC(CCc1ccc(O)cc1)NCCc1ccc(O)c(O)c1 (stereo not drawn)
active: Potency [10] 20.9 µM | Potency [4] 20.9 µM | Potency [11] 20.9 µM
inactive: Potency [1] | Potency [2] | Potency [3] | Potency [6]

COC1=C2C[C@@H](C)C[C@H](OC)[C@@H](O)[C@@H](C)C=C(C)[C@H](OC(N)=O)[C@@H](OC)C=CC=C(C)C(=O)NC(=CC1=O)C2=O
active: Potency [1] 23.5 µM | Potency [2] 20.9 µM | Potency [3] 18.7 µM | Potency [10] 8.33 µM | Potency [4] 8.33 µM | Potency [11] 7.43 µM
